Columns and labels:
Assay in all cases: thermal shift delta Tm vs DMSO control; higher = stronger stabilization (binding)
Conditions in all cases: 12.5 µM; protein concentration 2 µM
[1] = tested on: LOC_OS01G01410-cb001
Summary of the method: (§1)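 The melting temperature shift given here is a triplicate mean, measured against protein that received only DMSO. Melting temperatures came from Boltzmann fits of differential scanning fluorimetry data on E. coli-expressed, purified rice kinase domain constructs. Each 19.5 μl well contained 2 μM kinase, 100 mM potassium phosphate pH 7.5, 150 mM NaCl, 10% glycerol, 5 × SYPRO Orange and compound in DMSO. Plates were scanned from 25°C to 95°C at 0.05°C/s.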

[2] = tested on: LOC_OS01G02750-cb003
Summary of the method: as §1

[3] = tested on: LOC_OS01G10900-cb004
Summary of the method: as §1

[4] = tested on: LOC_OS01G13800-cb001
Summary of the method: as §1

[5] = tested on: LOC_OS01G14860-cb001
Summary of the method: as §1

[6] = tested on: LOC_OS01G21960-cb002
Summary of the method: as §1

[7] = tested on: LOC_OS01G39600-cb002
Summary of the method: as §1

[8] = tested on: LOC_OS01G48390-cb002
Summary of the method: as §1

[9] = tested on: LOC_OS01G51400-cb002
Summary of the method: as §1

[10] = tested on: T1, LOC_OS01G52050-cb004
T1 sequence (whole entry): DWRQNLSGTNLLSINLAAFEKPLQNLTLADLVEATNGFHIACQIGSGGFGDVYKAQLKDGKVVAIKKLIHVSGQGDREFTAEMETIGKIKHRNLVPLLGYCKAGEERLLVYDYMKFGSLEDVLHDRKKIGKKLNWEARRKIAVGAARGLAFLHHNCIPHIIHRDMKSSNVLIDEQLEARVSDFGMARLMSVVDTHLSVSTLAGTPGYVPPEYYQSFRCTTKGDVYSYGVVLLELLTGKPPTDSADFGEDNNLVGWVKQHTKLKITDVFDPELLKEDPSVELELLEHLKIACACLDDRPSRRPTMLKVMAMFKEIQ
Summary of the method: as §1

[11] = tested on: LOC_OS01G57100-cb003
Summary of the method: as §1

[12] = tested on: LOC_OS01G60330-cb001
Summary of the method: as §1

[13] = tested on: LOC_OS01G60700-cb002
Summary of the method: as §1

[14] = tested on: LOC_OS01G63280-cb003
Summary of the method: as §1

[15] = tested on: LOC_OS01G67340-cb003
Summary of the method: as §1

[16] = tested on: LOC_OS01G70970-cb002
Summary of the method: as §1

[17] = tested on: LOC_OS02G07810-cb001
Summary of the method: as §1

[18] = tested on: LOC_OS02G08530-cb003
Summary of the method: as §1

[19] = tested on: LOC_OS02G14120-cb001
Summary of the method: as §1

[20] = tested on: LOC_OS02G17970-cb001
Summary of the method: as §1

Row | Compound | thermal shift delta Tm [1] [°C] | thermal shift delta Tm [2] [°C] | thermal shift delta Tm [3] [°C] | thermal shift delta Tm [4] [°C] | thermal shift delta Tm [5] [°C] | thermal shift delta Tm [6] [°C] | thermal shift delta Tm [7] [°C] | thermal shift delta Tm [8] [°C] | thermal shift delta Tm [9] [°C] | thermal shift delta Tm [10] [°C] | thermal shift delta Tm [11] [°C] | thermal shift delta Tm [12] [°C] | thermal shift delta Tm [13] [°C] | thermal shift delta Tm [14] [°C] | thermal shift delta Tm [15] [°C] | thermal shift delta Tm [16] [°C] | thermal shift delta Tm [17] [°C] | thermal shift delta Tm [18] [°C] | thermal shift delta Tm [19] [°C] | thermal shift delta Tm [20] [°C]
1 | Cc1cc2c(F)c(Oc3ncnn4cc(OC[C@@H](C)OC(=O)[C@H](C)N)c(C)c34)ccc2[nH]1 | 1.74 | 0.78 | 0.61 | 0.4 | 0.52 | 0.54 | 0.75 | 0.96 | -0.47 | -0.05 | 2.01 | 2.03 | 1.53 | 0.53 | 0.06 | 0.49 | 0.41 | 0.78 | 0.99 | 0.23
2 | CC(C)c1ccc2oc3nc(N)c(C(=O)O)cc3c(=O)c2c1 [Amlexanox] | 0.99 | 0.05 | 0.62 | -0.62 | 0.4 | -0.2 | 2.5 | -0.03 | 0.2 | 1.26 | 1.39 | 3.07 | 0.37 | 0.05 | 0.99 | 4.3 | 0.24 | 1.49 | 0.32 | -0.09
3 | CCCCOc1c(C(=O)c2c(F)cc(C)cc2F)c[nH]c2nncc1-2 | 1.01 | 0.64 | 1.09 | 0.41 | 2.54 | 1.36 | 0.07 | 0.94 | 0 | 0.38 | 0.94 | 0.86 | -0.01 | 0.42 | 1.31 | 0.23 | 0.81 | 0.56 | 1.75 | 0.7
4 | Cc1nc(Nc2n[nH]c3c2CN(C(=O)N[C@H](CN(C)C)c2ccccc2)C3(C)C)c2sccc2n1 | 0.37 | 2.46 | 0.23 | -0.4 | 4.22 | 2.47 | 0.6 | 0.23 | 0.28 | 0.94 | 0.61 | -0.15 | 1.34 | 0.55 | 0.06 | 0.38 | 0.99 | 2.37 | 0.4 | 0.96
5 | C[C@@H](NC(=O)c1ncnc(N)c1Cl)c1ncc(C(=O)Nc2cc(C(F)(F)F)c(Cl)cn2)s1 | 1.26 | 1.15 | 2.82 | -0.27 | 0.84 | 0.73 | -1.6 | 2.52 | 0.56 | 0.43 | 0.35 | 1.01 | 1.42 | 1.75 | 0.42 | 0.8 | 0.35 | 0.67 | 0.58 | 0.7
6 | CCn1c(=O)c(-c2ccc(-c3cncs3)cc2Cl)cc2cnc(Nc3ccc(N4CCN(C)CC4)cc3)nc21 | 0.16 | -0.15 | 0.42 | 0.34 | 0.12 | 0.22 | -0.49 | -0.5 | 0.02 | -0.32 | 1.89 | 1.07 | 0.86 | 0.25 | 1.37 | 0.17 | 0.59 | 0.55 | -0.39 | 0.23
7 | COc1ccc(/C=C/C(=O)C2(C(=O)/C=C/c3ccc(OC)c(OC)c3)CCCCC2)cc1OC | 0.52 | 0.5 | 1.18 | 0.16 | 0.18 | 0.55 | 0.02 | 0.51 | 0.07 | 0.63 | 2.18 | 0.27 | 0.41 | 0.1 | 0.3 | 0.31 | 0.4 | 1.47 | 0.46 | 0.38
8 | Cc1ccc([N+](=O)[O-])cc1S(=O)(=O)N(C)/N=C/c1cnc2ccc(Br)cn12 | 1.6 | 11.6 | 7.32 | 0.52 | 8.02 | 3.8 | 1.85 | 1.1 | 0.2 | 11.7 | 3.41 | -0.03 | 1.24 | 1.7 | 3.58 | 4.2 | 0.51 | 6.04 | 9.06 | 1.2
9 | CS(=O)(=O)CCNCc1ccc(-c2ccc3ncnc(Nc4ccc(OCc5cccc(F)c5)c(Cl)c4)c3c2)o1 | 1.42 | 0.57 | -0.68 | 0.49 | 0.2 | 0.5 | 0.33 | 0.41 | 0.31 | 0.63 | 0.92 | 1.06 | 1.49 | 0.35 | -0.49 | 0.26 | 1.15 | 0.58 | -0.53 | 0.69
10 | c1ccc(-c2[nH]ncc2-c2ccnc3ccccc23)nc1 | 0.44 | 0.87 | 0.58 | 0.69 | 0.36 | 0.76 | 0.33 | 0.11 | 0.03 | 0.61 | 0.37 | -0.07 | 0.62 | -0.05 | 0.51 | -0.04 | 0.95 | 0.29 | 2.26 | 0.56
11 | COc1cc(OC)c(/C=C/S(=O)(=O)Cc2ccc(OC)c(NCC(=O)O)c2)c(OC)c1 | 0.51 | 1.22 | 0.58 | 0.83 | 0.27 | 0.96 | -0.03 | 0.33 | 0.1 | 0.51 | 0.72 | 0.72 | 1.27 | 0.67 | -0.23 | -0.1 | 1.48 | 0.79 | 0.49 | 0.94
12 | O=C1c2c(O)cc(O)cc2OC(c2ccc(O)c(O)c2)C1O (stereo not given) [Taxifolin (Dihydroquercetin)] | 0.87 | 0.83 | 0.4 | 0.01 | 0.34 | 0.61 | 0.19 | 0.17 | 0.11 | 0.49 | 1.27 | 0.28 | 0.38 | 0.25 | 0.07 | 0.29 | 0.09 | 0.73 | 0.32 | 0.67
13 | CS(=O)(=O)c1ccc(-c2cnc(N)c(C(=O)Nc3ccccc3)n2)cc1 | 1.64 | 0.51 | 0.6 | 0 | 5.11 | 1.15 | 1.65 | 0.08 | 0.3 | 0.77 | 0.59 | 1.29 | 0.17 | 0.26 | 0.52 | 1.04 | 0.54 | 0.71 | -0.32 | -0.36
